Laboratory results reported in PubChem BioAssay AID1159580 (chemical genetic matrix, 2015).
“And” between values parts separate entries of the source, which are not always exact repeats. Equal entries are not always repeated. Hit rate of the full screen: of about 5,500 compounds, about 2,000 (36%) were called active. Inconclusive results (about 18%) are left out. No stated cut-off is given here; in the data, active means normalized growth mostly below about 0.91 (no sharp cut-off); inconclusive means no clear call, values can overlap the other calls; inactive means mostly above about 0.92. This is one part of the list.

Experiment: chemical genetic growth profiling, strain panel (AID 1159580);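 further: tested at 20 µM; growth read once vehicle control cultures reached saturation at 30 °C; 1 = growth at the plate median or of vehicle wells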
Conditions: S. cerevisiae deletion strains, growth OD

Measured: normalized growth

O=[N+]([O-])c1ccc(O)c([N+](=O)[O-])c1
0.801 (inactive) and 0.3 (active): locus YJL095W, strain BCK1, stronger effect = lower value
active: locus YAL013W, strain DEP1, stronger effect = lower value 0.837 | locus YAL021C, strain ccr4, stronger effect = lower value 0.869 | locus YAL026C, strain drs2, stronger effect = lower value 0.776 | locus YAL030W, strain snc1, stronger effect = lower value 0.812 | locus YBL061C, strain skt5, stronger effect = lower value 0.832 | locus YBR009C, strain hhf1, stronger effect = lower value 0.823 | locus YBR021W, strain FUR4, stronger effect = lower value 0.647 | locus YBR023C, strain chs3, stronger effect = lower value 0.88 | locus YBR171W, strain sec66, stronger effect = lower value 0.799 | locus YBR229C, strain ROT2, stronger effect = lower value 0.839 | locus YBR231C, strain swc5, stronger effect = lower value 0.851 | locus YBR279W, strain paf1, stronger effect = lower value 0.817 | locus YCL011C, strain gbp2, stronger effect = lower value 0.807 | locus YCL016C, strain dcc1, stronger effect = lower value 0.873 | locus YCL029C, strain bik1, stronger effect = lower value 0.693 | locus YCL069W, strain vba3, stronger effect = lower value 0.775 | locus YCR088W, strain abp1, stronger effect = lower value 0.775 | locus YDL005C, strain med2, stronger effect = lower value 0.875 | locus YDL040C, strain nat1, stronger effect = lower value 0.848 | locus YDL101C, strain DUN1, stronger effect = lower value 0.877 | locus YDL134C, strain PPH21, stronger effect = lower value 0.796 | locus YDL185W, strain tfp1, stronger effect = lower value 0.109 | locus YDL192W, strain arf1, stronger effect = lower value 0.759 | locus YDR001C, strain nth1, stronger effect = lower value 0.766 | locus YDR101C, strain arx1, stronger effect = lower value 0.686 | locus YDR150W, strain NUM1, stronger effect = lower value 0.788 | locus YDR159W, strain sac3, stronger effect = lower value 0.677 | locus YDR162C, strain NBP2, stronger effect = lower value 0.785 | locus YDR297W, strain sur2, stronger effect = lower value 0.826 | locus YDR318W, strain mcm21, stronger effect = lower value 0.727 | locus YDR334W, strain swr1, stronger effect = lower value 0.742 | locus YDR335W, strain msn5, stronger effect = lower value 0.798 | locus YDR388W, stronger effect = lower value 0.694 | locus YDR392W, strain spt3, stronger effect = lower value 0.674 | locus YDR502C, strain sam2, stronger effect = lower value 0.735 | locus YEL003W, strain gim4, stronger effect = lower value 0.829 | locus YEL037C, strain rad23, stronger effect = lower value 0.797 | locus YEL061C, strain CIN8 (second series), stronger effect = lower value 0.794 | locus YEL061C, strain CIN8, stronger effect = lower value 0.817 | locus YER015W, strain faa2, stronger effect = lower value 0.795 | locus YER016W, strain bim1, stronger effect = lower value 0.89 | locus YER110C, stronger effect = lower value 0.64 | locus YER111C, strain swi4, stronger effect = lower value 0.79 | locus YER155C, strain BEM2 (second series), stronger effect = lower value 0.615 | locus YER155C, strain BEM2, stronger effect = lower value 0.63 | locus YER167W, strain BCK2, stronger effect = lower value 0.76 | locus YFR010W, strain ubp6, stronger effect = lower value 0.861 | locus YGL078C, strain dbp3, stronger effect = lower value 0.252 | locus YGL086W, strain mad1, stronger effect = lower value 0.779 | locus YGL167C, strain pmr1, stronger effect = lower value 0.84 | locus YGL173C, strain kem1, stronger effect = lower value 0.822 | locus YGL227W, strain vid30, stronger effect = lower value 0.743 | locus YGL240W, strain doc1, stronger effect = lower value 0.739 | locus YGL248W, strain PDE1, stronger effect = lower value 0.81 | locus YGL253W, strain hxk2, stronger effect = lower value 0.717 | locus YGR078C, strain PAC10, stronger effect = lower value 0.789 | locus YGR135W, strain pre9, stronger effect = lower value 0.76 | locus YGR252W, strain gcn5, stronger effect = lower value 0.709 | locus YHR027C, strain rpn1, stronger effect = lower value 0.814 | locus YHR079C, strain IRE1 (second series), stronger effect = lower value 0.665 | locus YHR079C, strain IRE1, stronger effect = lower value 0.254 | locus YHR094C, strain hxt1, stronger effect = lower value 0.681 | locus YHR129C, strain ARP1, stronger effect = lower value 0.738 | locus YHR142W, strain chs7, stronger effect = lower value 0.792 | locus YHR200W, strain rpn10, stronger effect = lower value 0.736 | locus YIL066C, strain RNR3, stronger effect = lower value 0.794 | locus YIL125W, strain kgd1, stronger effect = lower value 0.211 | locus YIR030C, strain dcg1, stronger effect = lower value 0.694 | locus YJL092W, strain hpr5, stronger effect = lower value 0.759 | locus YJL095W, strain BCK1 (second series), stronger effect = lower value 0.834 | locus YJL115W, strain asf1, stronger effect = lower value 0.757 | locus YJL129C, strain trk1, stronger effect = lower value 0.694 | locus YJL134W, strain LCB3, stronger effect = lower value 0.777 | locus YJL154C, strain vps35, stronger effect = lower value 0.773 | locus YJL164C, strain tpk1, stronger effect = lower value 0.863 | locus YJL166W, strain qcr8, stronger effect = lower value 0.85 | locus YJL168C, strain set2, stronger effect = lower value 0.719 | locus YJL187C, strain SWE1 (second series), stronger effect = lower value 0.825 | locus YJL187C, strain SWE1, stronger effect = lower value 0.842 | locus YJR066W, strain TOR1, stronger effect = lower value 0.254 | locus YJR075W, strain HOC1, stronger effect = lower value 0.824
inactive: locus YDL035C, strain GPR1, stronger effect = lower value 0.871 | locus YDL074C, strain BRE1, stronger effect = lower value 0.824 | locus YDR069C, strain doa4, stronger effect = lower value 0.936 | locus YDR137W, strain rgp1, stronger effect = lower value 0.915 | locus YDR195W, strain ref2 0.927 | locus YGR229C, strain SMI1, stronger effect = lower value 0.81 | locus YHR013C, strain ard1, stronger effect = lower value 0.981 | locus YIL073C, strain SPO22, stronger effect = lower value 0.986 | locus YJR043C, strain POL32, stronger effect = lower value 0.892
